Here are results for 39 molecules from PubChem BioAssay AID1014 (NMMLSC, 2008).

Calls of active or inactive are those of the source. Rule as the data show it: active = inhibition of mean fluorescence above about 33%; inactive = the rest.

The experiment in a line: quorum sensing inhibitors in bacterial reporter, SAR follow-up, flow cytometry, SAR analogs (AID 1014).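 Also: Staphylococcus aureus RN6390 with RNAIII-GFP reporter stimulated by AIP; bacteria incubated with compound for 3 hours at 37 °C.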 The note with it: at 20 µM, stronger effect = higher value; inhibition of percent positive cells: flow cytometry fluorescence, measured here: percent reporter-positive cells.
As to `O=C(Nc1ccc2c(c1)OCO2)C(c1ccccc1)N1CCC2(CC1)OCCO2` (stereo not drawn), the inhibition of mean fluorescence was -2.7% (inactive) and the inhibition of percent positive cells was -0.2%.

Turning to `O=C(O)c1cccnc1Nc1cccc(SC(F)(F)F)c1`, the inhibition of mean fluorescence is 64.5% (active) and the inhibition of percent positive cells was found to be 8.8%.

For the molecule `O=C(CN1CC(=O)Oc2ccccc21)Nc1ccc2c(c1)OCO2`, the inhibition of mean fluorescence was -25.8% (inactive) and the inhibition of percent positive cells was -0.2%.

With `COc1cccc(C(=O)NCC(c2cccnc2)N2CCN(c3ccccc3OC)CC2)c1` (stereo not drawn), the inhibition of percent positive cells was -0.3% and the inhibition of mean fluorescence is 10.5% (inactive).

In the case of `CC(C)c1ccc(NC(=O)C(c2ccc3c(c2)OCO3)N2CCC3(CC2)OCCO3)cc1` (stereo not drawn), the inhibition of percent positive cells is -0.8% and the inhibition of mean fluorescence is 15.2% (inactive).

In the case of `O=C(NCC(c1cccnc1)N1CCN(c2ccccc2F)CC1)c1cccs1` (stereo not drawn), the inhibition of percent positive cells was -0.4% and the inhibition of mean fluorescence was 19.5% (inactive).

`CC1CCN(C(=O)c2oc3ccccc3c2NC(=O)c2ccc3c(c2)OCO3)CC1`: the inhibition of mean fluorescence is 25.2% (inactive) and the inhibition of percent positive cells was -0.2%.

Regarding `COc1cccc(Nc2c(F)c(F)c(F)c(F)c2C(=O)O)c1`, the inhibition of percent positive cells is -0.2% and the inhibition of mean fluorescence was -12.9% (inactive).

With `O=C(NCCN1CCN(c2ccccc2F)CC1)c1ccc2c(Cl)c3c(nc2c1)CCCC3`, the inhibition of mean fluorescence was 4.8% (inactive) and the inhibition of percent positive cells is -0.2%.

On to `O=C(NCC(c1cccnc1)N1CCN(c2ccc(F)cc2)CC1)c1ccccc1` (stereo not drawn), for which the inhibition of mean fluorescence is 10% (inactive) and the inhibition of percent positive cells is -0.2%.

As for `CC(=O)Nc1ccc(Nc2nc3c(S(=O)(=O)c4ccccc4)nnn3c3ccccc23)cc1`, the inhibition of percent positive cells amounted to 3.3% and the inhibition of mean fluorescence is -8% (inactive).

For `COc1ccc(Nc2nc3c(S(=O)(=O)c4ccc(Br)cc4)nnn3c3ccccc23)cc1`, the inhibition of percent positive cells was -0.8% and the inhibition of mean fluorescence was 2.8% (inactive).

Regarding `O=C(CSc1cn(CC(=O)N2CCCCC2)c2ccccc12)Nc1ccc2c(c1)OCO2`, the inhibition of mean fluorescence was -6.3% (inactive) and the inhibition of percent positive cells is -0.1%.

Regarding `O=C(Nc1ccc2c(c1)OCO2)C(c1ccccc1)N1CCC(Cc2ccccc2)CC1` (stereo not drawn), the inhibition of mean fluorescence is 63% (active) and the inhibition of percent positive cells amounted to 4.2%.

With `CCc1ccc(S(=O)(=O)c2nnn3c2nc(Nc2ccc(Oc4ccccc4)cc2)c2cc(Cl)ccc23)cc1`, the inhibition of percent positive cells is -0.1% and the inhibition of mean fluorescence is -16.6% (inactive).

For `COc1ccc(S(=O)(=O)c2nnn3c2nc(Nc2cccc(C)c2)c2ccccc23)cc1`, the inhibition of percent positive cells came out at 0.1% and the inhibition of mean fluorescence is -7.2% (inactive).

Regarding `COC(=O)c1c(C)oc2cc(Br)c(O)cc12`, the inhibition of mean fluorescence is -18% (inactive) and the inhibition of percent positive cells was -1%.

`COc1ccc(S(=O)(=O)c2nnn3c2nc(Nc2ccccc2)c2ccccc23)cc1`: the inhibition of mean fluorescence was -22.4% (inactive) and the inhibition of percent positive cells amounted to 0.4%.

As for `N#Cc1c(NC(=O)CN2C(=O)c3ccccc3C2=O)oc(-c2ccccc2)c1-c1ccccc1`, the inhibition of percent positive cells amounted to 0.2% and the inhibition of mean fluorescence is 41.7% (active).

Take `Cc1ccc(S(=O)(=O)c2nnn3c2nc(Nc2ccc(C(C)C)cc2)c2ccccc23)cc1`: the inhibition of mean fluorescence was 12.6% (inactive) and the inhibition of percent positive cells was -1.7%.

With `O=C(O)c1ccccc1NC(c1ccccc1)c1ccc(Cl)cc1` (stereo not drawn), the inhibition of percent positive cells was determined as 0.2% and the inhibition of mean fluorescence was 59.8% (active).

On to `CC(=O)c1cc2cc(O)ccc2o1`, for which the inhibition of percent positive cells worked out at 0.8% and the inhibition of mean fluorescence was -1% (inactive).

As to `O=C(NC1CCCC1)C(c1cc2c(cc1[N+](=O)[O-])OCO2)N1CCN(c2ccccc2)CC1` (stereo not drawn), the inhibition of percent positive cells was -1.6% and the inhibition of mean fluorescence is -13.2% (inactive).

Consider `Cc1oc2ccc(O)cc2c1C(=O)OC(C)C`, for which the inhibition of mean fluorescence was -11.3% (inactive) and the inhibition of percent positive cells turned out to be 0.1%.

For the molecule `COc1ccc(Nc2nc3c(S(=O)(=O)c4ccc(Cl)cc4)nnn3c3ccccc23)cc1`, the inhibition of percent positive cells is -0.9% and the inhibition of mean fluorescence was -19.3% (inactive).

With `Cc1[nH]nc(Nc2ccccc2C(=O)O)c1[N+](=O)[O-]`, the inhibition of percent positive cells was found to be 0.2% and the inhibition of mean fluorescence is 0.1% (inactive).

Consider `O=C(NCC(c1cccnc1)N1CCN(c2ccccc2F)CC1)C1CC1` (stereo not drawn), for which the inhibition of percent positive cells was -0.7% and the inhibition of mean fluorescence was -8.8% (inactive).

In the case of `COc1ccccc1N1CCN(C(CNC(=O)c2cccc(Cl)c2)c2cccnc2)CC1` (stereo not drawn), the inhibition of percent positive cells came to 15.4% and the inhibition of mean fluorescence is 72.3% (active).

On to `O=C(NC1CCCC1)C(c1cc2c(cc1[N+](=O)[O-])OCO2)N1CCCC1` (stereo not drawn), for which the inhibition of mean fluorescence was -3.7% (inactive) and the inhibition of percent positive cells was -0.1%.

Consider `Cc1cccc(Nc2nc3c(S(=O)(=O)c4ccccc4)nnn3c3ccccc23)c1`, for which the inhibition of percent positive cells is 0.2% and the inhibition of mean fluorescence was 3.1% (inactive).

As to `COc1c(F)c(F)c(C(=O)O)c(Nc2ccc(C)cc2)c1F`, the inhibition of percent positive cells is -1.6% and the inhibition of mean fluorescence was 9.1% (inactive).

As to `O=C(O)c1ccccc1Nc1cccc2c1C(=O)c1ccccc1C2=O`, the inhibition of percent positive cells came to 10% and the inhibition of mean fluorescence was 58.7% (active).

For the molecule `CC(C)c1ccc(S(=O)(=O)c2nnn3c2nc(N)c2ccccc23)cc1`, the inhibition of mean fluorescence is 11.1% (inactive) and the inhibition of percent positive cells turned out to be 0.3%.

Turning to `CC(=O)c1c(C)oc2c1cc(O)c1ccccc12`, the inhibition of percent positive cells was -0.2% and the inhibition of mean fluorescence is 9.1% (inactive).

`CC1CCN(CCC(=O)Nc2ccc3c(c2)OCO3)CC1`: the inhibition of mean fluorescence is 10% (inactive) and the inhibition of percent positive cells came to 1.6%.

Regarding `CCc1ccc(Nc2nc3c(S(=O)(=O)c4ccc(C(C)C)cc4)nnn3c3ccccc23)cc1`, the inhibition of mean fluorescence is 6.9% (inactive) and the inhibition of percent positive cells is -1.1%.

On to `O=C(O)c1c(F)c(F)c(F)c(F)c1Nc1cccc(C(F)(F)F)c1`, for which the inhibition of mean fluorescence is 6% (inactive) and the inhibition of percent positive cells was -0.1%.

As for `O=C(Nc1ccc2c(c1)OCO2)C1CCN(Cc2cnn(-c3ccccc3)c2-n2cccc2)CC1`, the inhibition of percent positive cells is -0.6% and the inhibition of mean fluorescence was -33.1% (inactive).

Turning to `O=C(NCC(c1cccnc1)N1CCN(Cc2ccccc2)CC1)c1ccccc1` (stereo not drawn), the inhibition of mean fluorescence is 12.3% (inactive) and the inhibition of percent positive cells is -0.4%.
